Bioassay records as filed in PubChem BioAssay.
Kir21 inh: inhibitors of mouse Kir2.1 inward-rectifier potassium channel; P35561; HEK293-Kir2.1, FluxOR thallium flux fluorescence; hits give low values; B-score at 10 µM; 0.85% of 310,000 active; AID 1672;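 active means fluorescence ratio B-score at or below minus 3 SD of library scores, with starting-brightness B-score within 2 SD, cut at about -4.2 in these data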;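 further: channel flux triggered by added potassium and thallium sulfate stimulus; B-score of peak minus minimum fluorescence over baseline after thallium stimulus; more negative B-score means stronger Kir2.1 block with less thallium influx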
TMEM16A act: activators or potentiators of mouse TMEM16A chloride channel; Q8BHY3; HEK293 TMEM16A/YFP-H148Q/I152L, iodide quench fluorescence; hits give low values; B-score at 10 µM; 0.3% of 340,000 active; AID 623877;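 active means fluorescence-ratio B-score plate-corrected deviation score at least 3 library SD below zero, with starting fluorescence score within 5 deviations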;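 further: channel opened by trigger with iodide after compound preincubation; score built on the fluorescence ratio of max minus min over baseline; more negative score means more quench and so TMEM16A activation or potentiation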
ANO1 block: inhibitors of mouse TMEM16A calcium-activated chloride channel; Q8BHY3; normalized B-score (activity score, 25-100; higher = stronger inhibition) at 10 µM; 1.2% of 310,000 active; HEK293 TMEM16A/YFP iodide influx fluorescence, ionomycin;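 active means ratio plate-corrected score three or more library SD toward inhibition, starting fluorescence score within five deviations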;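 further: score derived from kinetic fluorescence span divided by baseline fluorescence per well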
CHT PAM: human CHT allosteric activation | CHT-expressing cells, membrane potential dye, choline EC20; hits give high values; LV-AA mutant CHT in HEK293 cells | 0.49% of 310,000 active | AID 488977 | Q9GZV3 | B-score at 10 µM;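 active means initial fluorescence not abnormally high and integrated response B-score, plate-corrected, over 3 SD above library mean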
Target sequence (Q9GZV3 whole entry, looked up): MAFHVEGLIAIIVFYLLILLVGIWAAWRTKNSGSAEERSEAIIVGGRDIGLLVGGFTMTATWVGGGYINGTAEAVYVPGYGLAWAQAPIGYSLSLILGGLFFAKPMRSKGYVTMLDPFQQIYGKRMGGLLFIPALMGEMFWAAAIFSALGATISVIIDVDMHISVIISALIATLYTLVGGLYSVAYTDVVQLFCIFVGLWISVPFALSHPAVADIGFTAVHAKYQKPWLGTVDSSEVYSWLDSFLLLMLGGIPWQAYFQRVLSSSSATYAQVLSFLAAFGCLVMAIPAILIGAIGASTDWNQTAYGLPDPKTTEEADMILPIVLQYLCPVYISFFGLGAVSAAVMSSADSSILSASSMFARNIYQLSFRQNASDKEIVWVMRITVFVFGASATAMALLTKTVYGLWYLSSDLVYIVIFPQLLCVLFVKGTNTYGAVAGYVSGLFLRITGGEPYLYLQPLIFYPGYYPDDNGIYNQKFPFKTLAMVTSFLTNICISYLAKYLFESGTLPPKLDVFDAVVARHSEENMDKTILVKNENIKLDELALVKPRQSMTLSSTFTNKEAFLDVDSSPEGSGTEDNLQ
Rce1 inh: blocks yeast Ras-converting enzyme | Q03530 | yeast membranes, quenched prenylated peptide cleavage fluorescence | calls only | 0.27% of 290,000 active | AID 2563;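 active means fall in fluorescence gain of 50% or more versus controls, with final raw signal at or below 3038400; inconclusive means same 50% fall but final raw signal above 3038400; inactive means fall in fluorescence gain under 50%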
CHT inh: inhibitors of human choline transporter CHT | Q9GZV3 | CHT-expressing cells, membrane potential dye, choline response; hits give low values | B-score at 10 µM | 0.86% of 310,000 active | AID 488975;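 active means B-score over 3 SD under the library average, and starting fluorescence ratio not unusually high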;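 further: choline stimulus applied at its EC90 after an EC20 pre-addition; B-score computed on integrated fluorescence ratio after choline addition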
CHT activ conf: confirmation of human choline transporter (CHT) activators; shares compounds with CHT PAM; 91% of 2,500 active; activation, % at 10 µM; AID 504833; CHT-expressing cells, membrane potential dye fluorescence (FDSS); % of choline EC20–EC90 response window; HEK293 expressing CHT LV-AA mutant; choline added at its EC20;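 active means primary screen active, with duplicate mean activation above negative control mean plus 3 SD, cut at about 11% in these data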
HEK293 MP dye: activity in parental HEK293 cells lacking CHT. shares compounds with CHT PAM. membrane potential dye fluorescence (FDSS); measured after EC20 choline addition. ratio readout change at 10 µM, hits read low. 62% of 2,500 active;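 active means duplicate-averaged ratio beyond 3 SD from buffer wells, up or down, though filed actives are nearly all decreases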
Each line names hits and unclear results; the compound was inactive in the other large screens (follow-up assays come after a bar, where shown). Rows were chosen to be rich in hits. Some 3.2% of all compounds tested hit in one or more screens of this group.

O=C(COc1cccc(C(F)(F)F)c1)NCC(c1cccs1)N1CCOCC1 (configuration not stated)	none (no result: Kir21 inh, ANO1 block, CHT PAM, Rce1 inh, CHT inh)
CCCN1C(=O)/C(=C/c2c(NCCCOCC)nc3c(C)cccn3c2=O)SC1=S	none (no result: Kir21 inh, ANO1 block, CHT PAM, Rce1 inh, CHT inh)
CCc1ccccc1NC(=O)CNC(=O)c1ccc(-n2cncn2)c([N+](=O)[O-])c1	none
CCCC[n+]1ccn(-c2nc3c([N+](=O)[O-])cccc3n2C)c1	none | CHT activ conf 67 | HEK293 MP dye -55
CCOc1ccc(CCN2C(=O)c3ccc(C(=O)O)cc3C2=O)cc1OCC	none
CCCN1CCN(C(=O)c2nn(-c3ccc(OC)cc3)c(=O)c3c2c2ccccc2n3C)CC1	none
CCNc1nc(NC(C)(C)C)nc(N2CCCCC2)n1	none
Cc1cccc(Cn2c(Cc3ccccc3)nc3ccccc32)c1	Kir21 inh -11, CHT PAM 9.8 | CHT activ conf inactive | HEK293 MP dye inactive
O=C(ONC(=O)C1C2C=CC(C2)C1C(=O)NOC(=O)c1ccccc1)c1ccccc1 (configuration not stated)	none (no result: Kir21 inh, ANO1 block, CHT PAM, Rce1 inh, CHT inh)
COc1nnc(-c2ccc(N3CCOCC3)c(NC(=O)C3CCCCC3)c2)c2ccccc12	none | CHT activ conf inactive | HEK293 MP dye inactive
COc1cc(/C=N/N=C(/N)c2nonc2N)cc(Br)c1OCc1ccccc1C	none
COCC(=O)N(C)c1nnc(-c2cnc(C)cn2)s1	CHT PAM 6.4 | CHT activ conf 59 | HEK293 MP dye -55
C[C@H]1CN([C@@H](C)CO)C(=O)c2cccc(NC(=O)Nc3ccc(F)cc3)c2O[C@@H]1CN(C)Cc1ccc(C(=O)O)cc1	none (no result: Kir21 inh, ANO1 block, CHT PAM, Rce1 inh, CHT inh)
N#Cc1c(N)sc(=S)c2c1CCN(Cc1ccccc1)C2	none (no result: Kir21 inh, TMEM16A act, Rce1 inh)
O=C(CSc1ncnc2scc(-c3ccccc3)c12)N1CCN(c2ccccc2F)CC1	none | CHT activ conf 42.5 | HEK293 MP dye inactive
O=C(Nc1nc(-c2cccs2)cs1)c1ccc(Cl)cc1	none
COC(=O)Nc1cc(C)nc2ccccc12	CHT PAM 6.8 | CHT activ conf 35 | HEK293 MP dye -45
CCOc1ccc(S(=O)(=O)Nc2ccccc2C(=O)Nc2ccccc2N2CCOCC2)cc1	none
CCCCCCn1c(CN2CCN(CCO)CC2)nc2c1c(=O)n(C)c(=O)n2C	CHT PAM 8.1 | CHT activ conf 59.7 | HEK293 MP dye -55.7
CC(C)(C)OC(=O)COc1cc(OCC(=O)OC(C)(C)C)c2c(=O)cc(-c3ccccc3)oc2c1	ANO1 block 100, CHT PAM 8.3 (no result: Kir21 inh) | CHT activ conf 50 | HEK293 MP dye inactive
O=C(CCNS(=O)(=O)c1ccccc1)OCC(=O)c1ccc(Cl)cc1	none
C#CCOCCOCCOCCNc1nc(N2CCOCC2)nc(N2CCN(C(=O)CCCCCCCCCCNC(=O)[C@@H]([C@H](C)CC)n3cc(CCCCCN)nn3)CC2)n1	CHT PAM 8.4 (no result: Kir21 inh, Rce1 inh) | CHT activ conf inactive | HEK293 MP dye -32
COC(=O)c1cc2c(C)[nH]c(C)c2cc(C(=O)OC)c1=O	none | CHT activ conf 30.2 | HEK293 MP dye -45.4
COCCCNc1cc(C)nc2ccccc12	none | CHT activ conf 56 | HEK293 MP dye -68
Cc1ccc(C)c(S(=O)(=O)N2CCN(C(=O)c3cc(S(=O)(=O)NCc4ccccc4)ccc3C)CC2)c1	none | CHT activ conf 22 | HEK293 MP dye inactive
COc1cccc2cc(C(=O)NCCc3ccccc3)oc12	none
COc1ccccc1N1CCN(c2cc(N3CCCC3)nc(C)n2)CC1	CHT PAM 7.47 | CHT activ conf 53.7 | HEK293 MP dye -47.7
CC(C)CSc1oc(-c2ccco2)nc1S(=O)(=O)c1ccccc1	none
COc1ccc2ccccc2c1CN(C)Cc1ccccc1	none
CN1CCN(/N=C/c2nc(-c3ccccc3)n3ccccc23)CC1	none | CHT activ conf 27 | HEK293 MP dye inactive
O/N=C/c1ccnc(SCc2ccc(Cl)cc2)n1	none
CCCCOc1ccccc1C1CC(=O)NC2=C1C(=O)CCC2 (configuration not stated)	CHT PAM 11 | CHT activ conf 73 | HEK293 MP dye inactive
CCCN(CCC)C1=CC(=[N+]2CCCC2)CC(C)(C)C1	CHT PAM 12 | CHT activ conf 35 | HEK293 MP dye inactive
CCOc1ccc(N=Nc2c(=O)[nH]n3c(C)cc(C)nc23)cc1	none | CHT activ conf 42.0 | HEK293 MP dye -48.7
CCCC[C@H]1COCCS(=O)(=O)N1Cc1ccc(Br)cc1	none
CN(C)c1ccc(/C=C/c2cc[n+](C)cc2)cc1	CHT PAM 6.5 | CHT activ conf 34 | HEK293 MP dye inactive
O=C(c1nc2ccccn2c1CN1CCCC(O)C1)N1CCN(C2CCCCC2)CC1 (configuration not stated)	none | CHT activ conf 75 | HEK293 MP dye -57
c1ccc(CCn2nnnc2CN2CCCc3ccccc32)cc1	CHT PAM 7.32 | CHT activ conf inactive | HEK293 MP dye inactive
COc1ccccc1N=C(C)C1=C(O)CC(c2ccccc2)CC1=O (configuration not stated)	CHT PAM 9.7 | CHT activ conf 56 | HEK293 MP dye inactive
CCCOc1ccccc1C1CC(=O)NC2=C1C(=O)CCC2 (configuration not stated)	none
CC1C(=O)N2CCCc3cc(S(=O)(=O)N(C)CCC#N)cc1c32 (configuration not stated)	none
COC(=O)c1sc(NC(=O)C(C)c2ccccc2)nc1C (configuration not stated)	CHT PAM 6.65 | CHT activ conf 29.7 | HEK293 MP dye inactive
COc1ccc(Cc2nnc(SCC(=O)Nc3ccc(N4CCOCC4)cc3)n2C)cc1	none
CC(=O)N1CCN(C(=O)c2cc(S(=O)(=O)NCc3ccccc3)ccc2C)CC1	none
Cc1cc(=O)[nH]c(SCC(=O)OCc2ccccc2)c1C#N	none
CCCC(c1nnnn1C(C)(C)CC)N1CCN(C2CCCC2)CC1 (configuration not stated)	CHT PAM 8.41 (no result: Kir21 inh, Rce1 inh) | CHT activ conf 51.2 | HEK293 MP dye inactive
O=C1NC(=S)NC1=Cc1ccccc1O	none (no result: Kir21 inh, ANO1 block, CHT PAM, Rce1 inh, CHT inh)
CCOc1cc(/C=C2\SC(=S)N(NS(=O)(=O)c3ccccc3)C2=O)ccc1O	none
CC(C)N1CCc2c(sc(N)c2C#N)C1	CHT PAM 6.4 | CHT activ conf 43 | HEK293 MP dye -36
CN(C)c1cc(NC(=O)CNC(C)(C)C)c2ccccc2n1	none | CHT activ conf 26 | HEK293 MP dye -55
COc1ccc([N+](=O)[O-])cc1NCC(=O)Nc1cccc(S(=O)(=O)N2CCCC2)c1	none (no result: Kir21 inh, ANO1 block, CHT PAM, Rce1 inh, CHT inh)
